Reference: PubChem BioAssay (NCATS)
Where “and” joins values, the source holds several entries; their conditions need not be identical. Equal entries are not always repeated. Records with an inconclusive call do not appear. Calls of active or inactive are those of the source. The call rests on the fitted dose curve; in most records, active means well fitted curve in the direction sought with a large enough effect; inconclusive means small, poorly fitted or top-dose-only effect, or another doubt; inactive means no such curve, though single readings can be large; an effect the other way counts as inactive or inconclusive.

Tests used:
[1] = Primary qHTS for inhibitors of nuclear receptor binding SET domain protein 2 (NSD2) in an isogenic RCH-ACV NSD2 p.E1099K mutant (9B) (AID 1645876); further: nearly all actives have a fitted effect of over 70% in size; further: potency means the concentration at half of the fitted maximal effect
[2] = Primary qHTS for inhibitors of nuclear receptor binding SET domain protein 2 (NSD2) in an RCH-ACV wild type WT cells (2C) (AID 1645877); further: nearly all actives have a fitted effect of over 70% in size; further: potency means the concentration at half of the fitted maximal effect
[3] = target: Glutathione peroxidase 1 (Homo sapiens) (UniProt P07203); experiment: Primary qHTS Assay for Inhibitors of Recombinant Selenoprotein Glutathione Peroxidase 1 (GPX1) (AID 1845191); further: nearly all actives have a fitted effect of over 65% in size; further: potency means the concentration at half of the fitted maximal effect
Procedure, shortened: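 NADPH consumption tracked by fluorescence at 340/450 nm between t=0 and t=15 min, room temperature. Final mix: 10 nM GPX1, 100 nM glutathione reductase, 1 mM GSH, 0.5 mM NADPH, 0.5 mM cumene hydroperoxide, 0.01% BSA; 30 min compound–enzyme preincubation.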

[4] = target: Phospholipid hydroperoxide glutathione peroxidase GPX4 (Homo sapiens) (UniProt P36969); experiment: Primary qHTS Assay for Inhibitors of Recombinant Selenoprotein Glutathione Peroxidase 4 (GPX4) (AID 1845192); further: nearly all actives have a fitted effect of over 65% in size
Procedure, shortened: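 NADPH consumption followed by fluorescence at 340/450 nm, t=0 and after 15 min at room temperature. Reaction started with cumene hydroperoxide (0.5 mM final) after 30 min compound–GPX4 preincubation; final 200 nM GPX4, 100 nM GR, 1 mM GSH, 0.5 mM NADPH.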

Measured: Potency

Sequence of Phospholipid hydroperoxide glutathione peroxidase GPX4 (Homo sapiens) (P36969 whole entry, looked up): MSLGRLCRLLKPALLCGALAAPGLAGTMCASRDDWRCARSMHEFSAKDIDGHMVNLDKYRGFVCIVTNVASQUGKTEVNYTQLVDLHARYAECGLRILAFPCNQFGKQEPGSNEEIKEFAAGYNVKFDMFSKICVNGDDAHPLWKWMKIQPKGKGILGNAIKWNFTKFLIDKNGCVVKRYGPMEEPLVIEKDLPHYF
Sequence of Glutathione peroxidase 1 (Homo sapiens) (P07203 whole entry, looked up): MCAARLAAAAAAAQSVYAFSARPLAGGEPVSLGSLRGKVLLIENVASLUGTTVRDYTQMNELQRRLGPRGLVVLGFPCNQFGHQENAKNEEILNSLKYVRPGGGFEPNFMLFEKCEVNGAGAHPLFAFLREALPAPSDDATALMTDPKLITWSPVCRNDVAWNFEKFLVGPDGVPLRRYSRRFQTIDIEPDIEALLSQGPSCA

O=[N+]([O-])c1ccc(O)c2ncccc12
inactive: [3] | [4]
active: [1] 1.88 µM and 6.61 µM | [2] 841 nM and 6.61 µM

CCCCCC1Nc2cc(C(F)(F)F)c(S(N)(=O)=O)cc2S(=O)(=O)N1 (stereo not given)
inactive: all assays above

O=C(COCCOCCOCC(=O)Nc1c(I)cc(I)c(C(=O)O)c1I)Nc1c(I)cc(I)c(C(=O)O)c1I
inactive: all assays above

[O-][n+]1cccc(/C(Cl)=N/OC[C@@H](O)CN2CCCCC2)c1
inactive: all assays above

O=C(Nc1ccc(Cl)cc1)Nc1ccc(Cl)c(Cl)c1
inactive: [3] | [4]
active: [1] 6.68 µM | [2] 6.68 µM

C[C@H]1NCc2cc(-c3ccc4c(=O)c(C(=O)O)cn(C5CC5)c4c3OC(F)F)ccc21
inactive: all assays above

COC(=O)/C=C\C(=O)OC
inactive: all assays above

O=C(NN1CCCC1)NS(=O)(=O)c1ccc(Cl)cc1
inactive: all assays above

Cc1cccc(C)c1NC(=O)c1cc(S(N)(=O)=O)c(Cl)cc1O
inactive: all assays above

CC(=O)/C=C/C=C1/C2CCC(C2)C1(C)C (stereo not given)
inactive: all assays above

O=C(CCCCC(=O)Nc1c(I)cc(I)c(C(=O)O)c1I)Nc1c(I)cc(I)c(C(=O)O)c1I
inactive: all assays above

COC(=O)CCCCC(CCSS/C(CCO)=C(\C)N(C=O)Cc1cnc(C)nc1N)SC(C)=O (stereo not given)
inactive: all assays above

CC(C)(C)c1nnc(NS(=O)(=O)c2ccccc2)s1
inactive: all assays above

C[C@H](CN1CCCC1)C(=O)c1ccc(C(F)(F)F)cc1
active: [1] 11.9 µM | [2] 6.68 µM
inactive: [3] | [4]

O=C(CCOCCOCCOCCOCCC(=O)Nc1c(I)cc(I)c(C(=O)O)c1I)Nc1c(I)cc(I)c(C(=O)O)c1I
inactive: all assays above

CCOc1ccc(NS(=O)(=O)c2ccc(N)cc2)nn1
inactive: all assays above

CC(C)NCCCC1(C(N)=O)c2ccccc2-c2ccccc21
inactive: all assays above

O=c1[nH]c(=O)n([C@H]2O[C@H](CO)[C@@H](O)[C@@H]2O)cc1/C=C\Br
inactive: all assays above

Cc1ccccc1C(=O)N1CC/C(=N\OS(=O)(=O)O)c2ccc(Cl)cc21
inactive: all assays above

CCCCOCCOC(=O)c1cccnc1
inactive: all assays above

NS(=O)(=O)c1ccc(N2CCCCS2(=O)=O)cc1
inactive: all assays above

O=S(=O)(O)c1ccc2nc(-c3ccccc3)[nH]c2c1
inactive: all assays above

NC(=O)NC1N=C([O][Al])NC1=O (stereo not given)
inactive: all assays above

O=C(CS(=O)Cc1ccco1)NC/C=C\COc1cc(CN2CCCCC2)ccn1 (stereo not given)
active: [3] 18 µM
inactive: all other assays above

CCN(CC)CC(=O)Nc1c(C)cccc1C(=O)OC
inactive: all assays above

CCOC(=O)NNc1nncc2ccccc12
inactive: all assays above

CC(=O)Nc1ccc(S(=O)(=O)Nc2cc(C)on2)cc1
inactive: all assays above

O=C1NC(c2ccccc2)(c2ccccc2)C(=O)N1COP(=O)(O)O
inactive: all assays above

CC(=O)OCC[N+](C)(C)C
inactive: all assays above

Brc1ccc([C@H]2CN3CCSC3=N2)cc1
inactive: all assays above
